Inconclusive results are not listed. Where a call stands in place of a potency, no number is given. A number with no mark means an inactive call. Activity calls are given as the source filed them. Calls come from the whole dose curve; as a rule, active = well fitted curve in the direction sought with a large enough effect; inconclusive = small, poorly fitted or top-dose-only effect, or another doubt; inactive = no such curve, though single readings can be large; an effect the other way counts as inactive or inconclusive. Peptide text beside a SMILES is read from it.
How the values were obtained:
[1] = qHTS of pediatric cancer cell lines to identify multiple opportunities for drug repurposing: Primary screen for BT-12 cells (AID 1347101); note: nearly all actives have a fitted effect of over 25% in size
In short: (§1)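 Cells (500-1,000/well) rested 5 h, then received compounds for 48 h; metabolically active cells were measured by CellTiter-Glo luminescence. Final concentrations spanned up to 46 µM (MIPE, 11-point) or 0.59 nM-46 µM (NPC, 8-point) in primary screens, 11-point in follow-ups.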

[2] = qHTS of pediatric cancer cell lines to identify multiple opportunities for drug repurposing: Primary screen for Rh18 cells (AID 1347102); note: nearly all actives have a fitted effect of over 65% in size
In short: (§2)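 Viability after 48 h compound treatment at 37C, 500-1,000 cells/well, read as ATP luminescence with CellTiter-Glo. Primary screens used 11-point (MIPE, 0.78 nM-46 µM) or 8-point (NPC, 0.59 nM-46 µM) final concentrations; follow-up screens used 11-point dilutions.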

[3] = qHTS of pediatric cancer cell lines to identify multiple opportunities for drug repurposing: Primary screen for OHS-50 cells (AID 1347103); note: nearly all actives have a fitted effect of over 40% in size
In short: as §1

[4] = qHTS of pediatric cancer cell lines to identify multiple opportunities for drug repurposing: Primary screen for RD cells (AID 1347104); note: nearly all actives have a fitted effect of over 55% in size; note: potency is the fitted concentration of half-maximal effect
In short: (§3)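 Following a 5-hour attachment period, cells at 500-1,000/well received compounds and were cultured for 48 hours. CellTiter-Glo was added and luminescence read to estimate viable, metabolically active cells.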

[5] = qHTS of pediatric cancer cell lines to identify multiple opportunities for drug repurposing: Primary screen for MG 63 (6-TG R) cells (AID 1347105); note: nearly all actives have a fitted effect of over 50% in size
In short: as §3

[6] = qHTS of pediatric cancer cell lines to identify multiple opportunities for drug repurposing: Primary screen for control Hh wild type fibroblast cells (AID 1347106);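 note: series mostly up to about 46 µM; a drop in luminescence marks cytotoxicity and a rise apparent proliferation; nearly all actives have a fitted effect of over 55% in size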
In short: as §2

[7] = qHTS of pediatric cancer cell lines to identify multiple opportunities for drug repurposing: Primary screen for Rh30 cells (AID 1347107); note: series mostly up to about 46 µM; nearly all actives have a fitted effect of over 75% in size
In short: as §2

[8] = qHTS of pediatric cancer cell lines to identify multiple opportunities for drug repurposing: Primary screen for Rh41 cells (AID 1347108);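 note: series mostly up to about 46 µM; luminescence drop marks cytotoxic hits; nearly all actives have a fitted effect of over 70% in size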
In short: as §3

SMILES	Potency [1]	Potency [2]	Potency [3]	Potency [4]	Potency [5]	Potency [6]	Potency [7]	Potency [8]
CCCc1cc(=O)[nH]c(=S)[nH]1	inactive	inactive	inactive	inactive	inactive	inactive	inactive	inactive
COC(=O)[C@H](Cc1ccccc1)NC(=O)[C@@H](N)CC(=O)O (H-Asp-Phe-OMe)	inactive	inactive	inactive	inactive	inactive	inactive	inactive	inactive
CN(C)CCCC1(c2ccc(F)cc2)OCc2cc(C#N)ccc21 (centres undefined)	inactive	inactive	inactive	29.6 µM (active)	inactive	inactive	inactive	
O=C(c1ccccc1)c1ccc2n1CCC2C(=O)O (centres undefined)	inactive	inactive	inactive	inactive	inactive	inactive	inactive	
COCCCOc1ccnc(CS(=O)c2nc3ccccc3[nH]2)c1C (centres undefined)	inactive	inactive	inactive	inactive	inactive	inactive	inactive	inactive
O=C(O)c1cccc(-c2noc(-c3ccccc3F)n2)c1	inactive	inactive	inactive	inactive	inactive	inactive	inactive	
CC(=O)NC[C@H]1CN(c2ccc(N3CCOCC3)c(F)c2)C(=O)O1	inactive	inactive	inactive	inactive	inactive	inactive	inactive	inactive
Nc1cc(C(Cl)=C(Cl)Cl)c(S(N)(=O)=O)cc1S(N)(=O)=O	inactive	inactive	inactive	inactive	inactive	inactive	inactive	inactive
CCC(C)(Oc1ccc(C2(c3ccc(OC(C)(CC)C(=O)O)cc3)CCCCC2)cc1)C(=O)O (centres undefined)	inactive	inactive	inactive	inactive	inactive	inactive	inactive	inactive
O=C(NCCO[N+](=O)[O-])c1cccnc1	inactive	inactive	inactive	inactive	inactive	inactive	inactive	inactive
CCCCCCCCCCCCCCCCCCCCCCO	inactive	inactive	inactive	inactive	inactive	inactive	inactive	inactive
O=C(O)CCNC(=O)c1ccc(N=Nc2ccc(O)c(C(=O)O)c2)cc1	inactive	inactive	inactive	inactive	inactive	inactive	inactive	
CN1C(C(=O)Nc2ccccn2)=C(O)c2sccc2S1(=O)=O	inactive	inactive	inactive	inactive	inactive	inactive	inactive	inactive
CNC[C@@H](O)[C@@H](O)[C@H](O)[C@H](O)CO	inactive	inactive	inactive	inactive	inactive	inactive	inactive	inactive
CCOC(=O)c1c(C)n(C)c2ccc(O)cc12	inactive	inactive	inactive	inactive	inactive	inactive	inactive	
Clc1ccc2c(N3CCN(CCCN4CCN(c5ccnc6cc(Cl)ccc56)CC4)CC3)ccnc2c1	inactive	inactive	inactive	inactive	inactive	inactive	inactive	inactive
C[C@H](Cn1cnc2c(N)ncnc21)OCP(=O)(O)O	inactive	inactive	inactive	inactive	inactive	inactive	inactive	inactive
COc1cc2nc(N3CCN(C(=O)C4CCCO4)CC3)nc(N)c2cc1OC (centres undefined)	inactive	inactive	inactive	inactive	inactive	inactive	inactive	inactive
COc1cc2c(cc1OC)C1CC(=O)C(CC(C)C)CN1CC2 (centres undefined)	inactive	inactive	inactive	inactive	inactive	inactive	inactive	inactive
CC(=O)Nc1ccc(O)cc1	inactive	inactive	inactive	inactive	inactive	inactive	inactive	inactive
CCOC(=O)C1=C[C@@H](OC(CC)CC)[C@H](NC(C)=O)[C@@H](N)C1	inactive	inactive	inactive	inactive	inactive	inactive	inactive	inactive
CCOC(=O)C1=C(O)C(=O)N(Cc2ccccc2)C1	inactive	inactive	inactive	inactive	inactive	inactive	inactive	inactive
CNC[C@H](O)c1ccc(O)c(O)c1	inactive	inactive	inactive	inactive	inactive	inactive	inactive	inactive
NNc1nncc2ccccc12	inactive	inactive	inactive	inactive	inactive	inactive	inactive	
N[C@@H](Cc1cc(I)c(Oc2cc(I)c(O)c(I)c2)c(I)c1)C(=O)O	inactive	inactive	inactive	inactive	inactive	inactive	inactive	inactive

From PubChem BioAssay (NCATS)
